High-throughput results deposited in PubChem BioAssay by National Center for Advancing Translational Sciences (NCATS).
A selection: hits, their analogues and other compounds. The true share with any hit is near 4.6%.
D1 potentiator – enhances dopamine response at the human D1 receptor; 360,000 compounds, 0.036% hits; HEK293 TREx D1 cells, calcium flux, dopamine EC20 potentiation; potentiation, % at 10 µM; P21728; in the data active means potentiation above about 30%
Target sequence (P21728 whole entry, looked up): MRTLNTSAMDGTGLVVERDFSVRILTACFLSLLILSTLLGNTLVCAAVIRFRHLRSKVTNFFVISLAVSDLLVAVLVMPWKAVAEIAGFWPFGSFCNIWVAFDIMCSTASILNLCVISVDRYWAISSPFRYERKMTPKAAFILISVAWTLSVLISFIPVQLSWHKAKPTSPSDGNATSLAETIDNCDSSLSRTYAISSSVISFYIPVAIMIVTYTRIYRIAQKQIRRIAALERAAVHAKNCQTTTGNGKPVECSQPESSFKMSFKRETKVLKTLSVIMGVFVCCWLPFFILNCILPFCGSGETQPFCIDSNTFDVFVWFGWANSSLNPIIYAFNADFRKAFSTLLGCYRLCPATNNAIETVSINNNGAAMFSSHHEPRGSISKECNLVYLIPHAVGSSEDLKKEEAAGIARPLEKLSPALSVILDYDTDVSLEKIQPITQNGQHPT
D1 agonist – activates the human D1 dopamine receptor. P21728. HEK293 T-REx D1 cells, calcium flux, agonist mode. activation, % at 2 µM. 360,000 compounds, 1% hits. AID 504660
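Inducible HEK293 T-REx D1 cells, force-coupled to calcium signalling, were plated at 4000 cells/well with tetracycline and held overnight at 30 C. After no-wash calcium dye loading, compound-evoked calcium rise over 180 s flagged agonists.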
D1 antag – antagonists of human D1 dopamine receptor; activity change, negative = inhibition, % at 10 µM; HEK293 TREx D1 cells, calcium flux, dopamine EC80; active compounds read low; P21728; AID 504652; 360,000 compounds, 3.2% hits; in the data active means activity change below about -30%
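Tetracycline-induced HEK293 Trex D1 cells, force-coupled to calcium, dye-loaded; compounds added and read 180 s, then EC80 dopamine added and calcium flux tracked kinetically another 180 s.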
TRHR PAM – allosteric enhancers of human TRH receptor | P34981 | 360,000 compounds, 0.66% hits | AID 493056 | TRHR cells, fluo-8 calcium fluorescence, EC20 TRH enhancement | enhancement, % at 2 µM; in the data active means enhancement above about 30%
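TRHR-expressing cells loaded with fluo-8 calcium dye were read kinetically (ex 480/em 530) during compound addition, then stimulated with an EC20 of TRH (10 nM final). Enhancement of the Gq-mediated intracellular calcium response was scored.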
TRHR agonist – TRH receptor (human) agonism; TRHR cells, calcium flux fluo-8, FDSS agonist mode; activation, % at 2 µM; 360,000 compounds, 0.18% hits; AID 493084
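Read-out: compound-evoked intracellular calcium rise in TRHR cells, fluo-8 dye, kinetic FDSS fluorescence at 1 s/cycle following a 10-cycle baseline. Cells cultured overnight before dye loading (30 min–1.5 h, RT).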
Each line names hits and unclear results; the compound was inactive in the other large screens; ! = a repeat was not active. Unless noted, no stated cut-off is given here; in the data, active means activation above about 30%; inactive means the rest.

CN1CCN(c2ccc(NC(=O)c3ccc4ccccc4c3)cc2)CC1	D1 antag -71
O=C(NCc1ccccc1)C1CCCN(S(=O)(=O)c2ccc(Br)cc2)C1 (stereo unspecified)	none
COc1ccccc1-c1cc(C(=O)NC2CCCC2)no1	D1 antag -32
Cc1ccc(NC(=O)c2oc3ccc(S(=O)(=O)N4CCC5(CC4)OCCO5)cc3c2C)cc1C	D1 antag -32.2!
Cc1cc(C)cc(C(N)=Nc2cccc(C#N)c2)c1	D1 antag -50
CC(C)c1ccccc1NC(=O)CSc1nnc(COc2ccccc2Cl)o1	D1 agonist 38.3
Cc1ccc(C(=O)Nc2nc(-c3ccc(F)cc3)cs2)o1	D1 antag -48
c1ccc(-c2csc(Nc3cccnc3)n2)nc1	D1 antag -30.5
Cc1cc(C)n(Cc2ccc(C(=O)Nc3cccc(Br)c3)o2)n1	D1 agonist 38
COc1ccc(-c2nc3ccccc3s2)cc1NC(=O)c1cccc(F)c1	D1 antag -30
COc1ccc(CN(C)C(=O)c2ccc(OCC(=O)Nc3cccc(C(F)(F)F)c3)c(OC)c2)c(OC)c1	none
CCN(CC)S(=O)(=O)c1cc(C(=O)Nc2ccncc2)ccc1Cl	D1 antag -31
O=S(=O)(c1cnc[nH]1)N1CCCCCC1	D1 antag -45
Cc1cccc(-n2ncc3c(Nc4ccc(F)cc4)ncnc32)c1	D1 antag -49.1
Cn1nc(-c2ccccc2)c2nc3ccccc3nc21	D1 agonist 94, TRHR agonist 55
O=C1S/C(=C\c2ccc(N3CCOCC3)o2)C(=O)N1Cc1c(F)cccc1Cl	D1 agonist 62.3
Cc1nc2ccc(NC(=O)c3ccccc3)cc2s1	none
Cc1nnsc1C(=O)N/N=C/c1ccccc1	none
COC(=O)CC1C(=O)NCCN1C(=S)Nc1ccc(F)cc1 (stereo unspecified)	D1 antag -37
COC(=O)c1ccc(CN(Cc2ccc(C(=O)OC)o2)C(C)(C)C)o1	TRHR PAM 37
CC1CCN(C(=O)c2ccc(COc3ccccc3Cl)o2)CC1	D1 antag -36
O=C(CNC(=O)c1ccccc1F)N/N=C/c1cc(Br)ccc1OC(=O)/C=C/c1ccco1	none
COc1ccc(OCc2cccc(C(=O)Nc3ccc(CN4CCCCC4)cc3)c2)cc1	D1 agonist 47.5
COc1cc(NC(=O)c2ccco2)c(OC)cc1NC(=O)Nc1ccc(Cl)cc1	D1 antag -44
O=C(c1cnn2c(C(F)(F)F)cc(-c3cccs3)nc12)N1CCN(C(c2ccccc2)c2ccccc2)CC1	D1 antag -46.5
Cc1ccc(CNC(=O)c2cc(=O)c3ccccc3o2)cc1	D1 antag -35 (no result: D1 potentiator)
COc1ccc(CNCc2ccc(C(F)(F)F)cc2)cc1OC	none
FC(F)(F)c1cnc(NNC(=S)Nc2ccccc2Cl)c(Cl)c1	D1 antag -33.4
CCOC(=O)N1CCN(C(=O)CS(=O)(=O)Cc2nc(-c3ccccc3C)oc2C)CC1	none
CCSc1ncc(Cl)c(C(=O)Nc2c(C(=O)Nc3ccccc3)oc3ccccc23)n1	none
COc1ccc(C(=O)c2cn(Cc3cccc(C)c3)c3cc4c(cc3c2=O)OCO4)cc1	none
Cc1ccc(NC(=O)c2nc(S(C)(=O)=O)ncc2N(Cc2ccc(C(C)(C)C)cc2)Cc2ccco2)cc1C	none
Cc1ccc(-c2csc3ncn(CC#N)c(=O)c23)cc1C	none
CCc1nnc(NC(=O)c2nc(SCc3ccc(F)cc3)ncc2Cl)s1	none
Cc1nc(-c2ccc(S(=O)(=O)N3CCN(c4ccccc4F)CC3)cc2)co1	D1 antag -34
Cc1cccc(NC(=O)C2COc3ccccc3O2)c1 (stereo unspecified)	D1 antag -31.7
O=C(Nc1ccc(N2CCOCC2)c(Cl)c1)c1cccnc1	none
Cc1ccc(NC(=O)c2cc3ccccc3oc2=N)cc1	none
CN(C)c1ccc(C2C=C(c3ccccc3)Nc3nnnn32)cc1 (stereo unspecified)	D1 agonist 30.8
Cc1ccc(C)c(N2CCN(CCCNC(=O)CCC(=O)N3CCOc4ccc(Cl)cc43)CC2)c1	none
CC(=O)c1cccc(NC(=O)c2noc3c2CSc2ccccc2-3)c1	none
COC(=O)c1ccc(/C=C/C(=O)c2ccc(OC)c(OC)c2)cc1	TRHR PAM 36
COCCNC(=O)/C(C#N)=C/c1ccc(N2CCOCC2)o1	none
O=[N+]([O-])c1cccc(-c2csc(Nc3ccccc3)n2)c1	D1 antag -30
CCc1ccc(C2CC(=O)Nc3c2c(=O)n(C)c2ncnn32)cc1 (stereo unspecified)	D1 antag -39.4
COc1cccc(CNC(=O)CC(c2ccc(F)cc2)N2Cc3ccccc3C2=O)c1 (stereo unspecified)	none
CC(=O)Nc1ccc(S(=O)(=O)Oc2ccc(C(=S)N3CCCCC3)cc2)cc1	D1 antag -33
Cc1cccc(C(=O)Nc2ccc(OCc3cc(=O)n4ccc(C)cc4n3)cc2)c1	none
Cc1cccc(CSc2nc3sc(C)c(C)c3c(=O)n2Cc2ccco2)c1	none
COc1cccc(C(O)c2cnc(C(C)C)n2C)c1 (stereo unspecified)	none
CCCCOc1ccc(S(=O)(=O)Nc2cccnc2)cc1	D1 antag -37
Cn1c(=O)n(Cc2ccccc2)c(=O)c2c1nc1n2CCN1c1ccccc1	none
COc1cccc(-n2c(SCC(=O)N3CCc4ccccc43)nc3c([nH]c4ccccc43)c2=O)c1	none
COc1ccc(NC(=O)c2cc(=O)c3cc(C)cc(C)c3o2)cc1	none
Cc1cc(=O)oc2cc(OCc3ccc(C(=O)N4CCN(c5ccccc5)CC4)cc3)ccc12	D1 antag -37
COC(=O)c1ccc(NC(=O)CC2C(=O)N(c3ccccc3)C(=O)N2Cc2ccc(F)cc2)cc1 (stereo unspecified)	none
Cn1c(=O)[nH]c(=O)c2c1nc(Br)n2Cc1ccccc1Cl	none
O=C(NCC(c1cccnc1)N1CCN(c2ccccc2F)CC1)c1ccccc1 (stereo unspecified)	D1 antag -31.8
N#Cc1ccc(-c2ccc(OCC(=O)Nc3cccnc3)cc2)cc1	D1 antag -45
N=C1/C(=C\c2coc3ccccc3c2=O)C(=O)N=C2SC=CN12	D1 agonist 342, TRHR PAM 53, TRHR agonist 199
Cc1cc(C)cc(-n2c(SCC(=O)NCc3ccc4c(c3)OCO4)nc3ccccc3c2=O)c1	D1 antag -36.5
COc1cccc(C2CC(c3ccccc3)n3ncnc3N2)c1 (stereo unspecified)	none (no result: D1 potentiator)
C/C(=N\OCC(=O)Nc1ccc2c(c1)OCCO2)c1ccc2c(c1)OCCO2	none
Cc1cccc(Cn2c(COc3ccc(Cl)cc3)nc3ccccc32)c1	D1 agonist 32
